Test results taken from PubChem BioAssay.
Active and inactive are the calls of the source.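 The calls were made as follows, unless noted: active = fluorescence slope higher than the sample average by over 3 SD (cut at about -0.22 in these data, passing the limit was not always enough); inactive = the rest.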

test system: not listed separately; experiment: inhibitors of E-selectin induction by TNFa, primary screen, imaging, HUVEC, immunofluorescence, MLSMR starter and 10KST1 sets (AID 487;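 active = visually confirmed hit in the image check and inhibition above 20%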;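 as to inhibition: signal is fraction of cell area covered by stained E-selectin grains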;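 as to nuclei count: 100% = median nuclei count of all wells on the same plate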); details: HUVEC TNFalpha-induced E-selectin immunofluorescence imaging, at 2 µM; inhibition: stronger effect = higher value; nuclei count: measured here: cell number, toxicity

| SMILES | inhibition | nuclei count [%] |
| --- | --- | --- |
| Cc1cc(C)n(-c2ccc(N3CCOCC3)nn2)n1 | -27.5% (inactive) | 120 |
| O=C(Nc1ccc(S(=O)(=O)N2CCc3ccccc32)cc1)c1ccc2c(c1)OCO2 | 5.1% (inactive) | 83.2 |
| Cc1ccc2occ(CN3CCN(c4ccccc4)CC3)c(=O)c2c1 | -17% (inactive) | 93.3 |
| Cc1ccc(S(=O)(=O)N2CCN(C(=O)CSC3CCCC3)CC2)c(C)c1 | -425% (inactive) | 110 |
| Nc1nonc1-n1nnc(C(=O)c2ccccc2)c1-c1ccccc1 | 28.1% (inactive) | 103 |
| COc1cc(C2c3c(n[nH]c3C)C(=O)N2c2ccc(C)cc2)ccc1O (stereo not given) | -34.1% (inactive) | 112 |
| CC(C)(C)n1nnnc1CN(Cc1ccco1)Cc1cc2cc3c(cc2[nH]c1=O)OCO3 | -53.9% (inactive) | 130 |
| COc1ccccc1N1CCN(S(=O)(=O)CC23CCC(CC2=O)C3(C)C)CC1 (stereo not given) | -64.4% (inactive) | 157 |
| CC1(C)CC(=O)C=C(NCCN2CCN(C(=O)Nc3ccccc3)CC2)C1 | -2.1% (inactive) | 109 |
| Cc1ccccc1OCc1nnc(SCC(=O)NCc2ccccc2)n1C | -22.7% (inactive) | 120 |
| CCN(CC(=O)O)S(=O)(=O)c1cc(Cl)ccc1Cl | -33.4% (inactive) | 75.2 |
| COC(=O)C1CCN(C(=O)CN2C(=O)NC(CCc3ccccc3)C2=O)CC1 (stereo not given) | -16.4% (inactive) | 110 |
| CCOC(=O)Cn1c(CN2CCOCC2)nc2c1c(=O)[nH]c(=O)n2C | -6% (inactive) | 118 |
| CCc1cccc(NC(=O)CN(C)S(=O)(=O)c2cccc3nsnc23)c1 | -68.8% (inactive) | 120 |
| O=C(Cn1ncc2c(=O)oc3ccccc3c21)Nc1nc2ccccc2s1 | -282% (inactive) | 90.7 |
| Cn1c(SCc2ccccc2)nnc1C1CCCNC1 (stereo not given) | 10.3% (inactive) | 125 |
| Cc1c(NC(=O)c2ccc(COc3ccc4ccccc4c3)o2)c(=O)n(-c2ccccc2)n1C | -55.3% (inactive) | 109 |
| CCOc1ccccc1-n1c(SCC(=O)NCc2ccco2)nnc1-c1ccncc1 | 6% (inactive) | 85.8 |
| COc1ccc(/C=N/n2cnnc2SCc2ccc(OC)cc2)cc1 | -27.7% (inactive) | 108 |
| CCN(CCCNC(=O)C1CCCN(S(=O)(=O)c2cnc[nH]2)C1)c1ccccc1 (stereo not given) | -91.6% (inactive) | 142 |

| SMILES | inhibition | nuclei count [%] |
| --- | --- | --- |
| COc1cc(Cn2c(-c3nonc3N)nc3ccccc32)ccc1C | -20.1% (inactive) | 99.4 |
| C(/CCc1ccccc1)=N\n1cnnc1 | 17.1% (inactive) | 105 |
| Clc1ccc(OCCCn2cncn2)cc1Cl | 7.8% (inactive) | 94.7 |
| Cn1c(=O)c2c(nc(CN3CCc4ccccc4C3)n2Cc2cccc(Cl)c2)n(C)c1=O | -22.8% (inactive) | 124 |
| c1ccc(N=P(c2nc3ccccc3o2)(N2CCOCC2)N2CCOCC2)cc1 | -1.8% (inactive) | 107 |
| CN1C(=O)C(O)(CC(=O)c2ccc(F)cc2)c2cc(Br)ccc21 (stereo not given) | 16.6% (inactive) | 97.6 |
| O=C(c1ccc(Br)cc1)N1CCN(S(=O)(=O)c2ccccc2)CC1 | -43.3% (inactive) | 106 |
| O=C(CN1CCN(C2CCCCC2)CC1)Nc1ccccc1-c1ccccc1 | -7.3% (inactive) | 105 |
| CC1CCCC(N2CCN(C(=O)c3ccc(F)cc3)CC2)C1 (stereo not given) | -53.4% (inactive) | 114 |
| O=C(Nc1ccccc1C(=O)N1CCOCC1)c1cccc(S(=O)(=O)N2CCCC2)c1 | -138% (inactive) | 118 |
| O=C(Nc1cc(C(F)(F)F)ccc1Cl)C1CCN(c2nnc(-n3cccc3)s2)CC1 | -114% (inactive) | 126 |
| CC(C)c1ccc(C(O)c2cnc(C(C)C)n2C)cc1 (stereo not given) | -93.9% (inactive) | 106 |
| CCOc1cccc(-c2nnc3n2N=C(c2cc(OC)ccc2OC)CS3)c1 | -56.6% (inactive) | 111 |
| CCOC(=O)N1CCC(N2C(=O)c3ccccc3C2Nc2cccnc2)CC1 (stereo not given) | -11.7% (inactive) | 117 |
| CCn1ncc(C2=NOC(C(=O)Nc3ccc4c(c3)OCO4)C2)c1C (stereo not given) | -156% (inactive) | 112 |
| O=C(NCc1nc2ccccc2[nH]1)c1ccco1 | -228% (inactive) | 140 |
| C=CCSc1nnc(Cc2c(C)[nH]c3ccccc23)o1 | -15.9% (inactive) | 118 |
| COCCn1c(CN2CCN(c3ccccc3F)CC2)nc2c1c(=O)n(C)c(=O)n2C | 2.6% (inactive) | 90.2 |
| O=C(Nc1cccc(NC(=O)c2ccco2)c1)c1ccc2c(c1)OCO2 | -70.1% (inactive) | 121 |
| CCOC(=O)N1CCN(Cc2nc3c(c(=O)[nH]c(=O)n3C)n2Cc2cc(C)ccc2C)CC1 | -103% (inactive) | 119 |

target: Voltage-gated potassium channel subunit beta-2 (Rattus norvegicus) (UniProt P62483); experiment: KvBeta enzyme negative modulators, primary screen, biochemical, NADPH fluorescence (AID 622); details: recombinant KvBeta, 4-cyanobenzaldehyde reduction, at 10 µM, stronger effect = higher value;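 also: slope of raw intensity against log time taken from 70 to 1610 s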
Sequence (P62483 whole entry, looked up): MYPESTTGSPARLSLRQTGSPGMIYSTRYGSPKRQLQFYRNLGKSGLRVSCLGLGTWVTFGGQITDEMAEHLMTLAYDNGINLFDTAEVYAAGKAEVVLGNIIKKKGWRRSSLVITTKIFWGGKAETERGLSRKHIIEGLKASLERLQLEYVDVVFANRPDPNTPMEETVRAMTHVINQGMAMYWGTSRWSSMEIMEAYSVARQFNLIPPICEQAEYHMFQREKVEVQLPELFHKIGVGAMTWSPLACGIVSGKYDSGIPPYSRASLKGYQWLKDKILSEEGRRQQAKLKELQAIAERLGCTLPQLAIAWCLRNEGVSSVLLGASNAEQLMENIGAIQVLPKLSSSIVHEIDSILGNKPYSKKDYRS

| SMILES | fluorescence slope |
| --- | --- |
| Cc1cc(C)n(-c2ccc(N3CCOCC3)nn2)n1 | -0.4 (inactive) |
| O=C(Nc1ccc(S(=O)(=O)N2CCc3ccccc32)cc1)c1ccc2c(c1)OCO2 | -0.603 (inactive) |
| Cc1ccc2occ(CN3CCN(c4ccccc4)CC3)c(=O)c2c1 | -0.454 (inactive) |
| Cc1ccc(S(=O)(=O)N2CCN(C(=O)CSC3CCCC3)CC2)c(C)c1 | -0.482 (inactive) |
| Nc1nonc1-n1nnc(C(=O)c2ccccc2)c1-c1ccccc1 | -0.571 (inactive) |
| COc1cc(C2c3c(n[nH]c3C)C(=O)N2c2ccc(C)cc2)ccc1O (stereo not given) | -0.586 (inactive) |
| CC(C)(C)n1nnnc1CN(Cc1ccco1)Cc1cc2cc3c(cc2[nH]c1=O)OCO3 | -0.401 (inactive) |
| COc1ccccc1N1CCN(S(=O)(=O)CC23CCC(CC2=O)C3(C)C)CC1 (stereo not given) | -0.452 (inactive) |
| CC1(C)CC(=O)C=C(NCCN2CCN(C(=O)Nc3ccccc3)CC2)C1 | -0.412 (inactive) |
| Cc1ccccc1OCc1nnc(SCC(=O)NCc2ccccc2)n1C | -0.521 (inactive) |
| CCN(CC(=O)O)S(=O)(=O)c1cc(Cl)ccc1Cl | -0.416 (inactive) |
| COC(=O)C1CCN(C(=O)CN2C(=O)NC(CCc3ccccc3)C2=O)CC1 (stereo not given) | -0.542 (inactive) |
| CCOC(=O)Cn1c(CN2CCOCC2)nc2c1c(=O)[nH]c(=O)n2C | -0.601 (inactive) |
| CCc1cccc(NC(=O)CN(C)S(=O)(=O)c2cccc3nsnc23)c1 | -0.35 (inactive) |
| O=C(Cn1ncc2c(=O)oc3ccccc3c21)Nc1nc2ccccc2s1 | -0.537 (inactive) |
| Cn1c(SCc2ccccc2)nnc1C1CCCNC1 (stereo not given) | -0.327 (inactive) |
| Cc1c(NC(=O)c2ccc(COc3ccc4ccccc4c3)o2)c(=O)n(-c2ccccc2)n1C | -0.598 (inactive) |
| CCOc1ccccc1-n1c(SCC(=O)NCc2ccco2)nnc1-c1ccncc1 | -0.405 (inactive) |
| COc1ccc(/C=N/n2cnnc2SCc2ccc(OC)cc2)cc1 | -0.348 (inactive) |
| CCN(CCCNC(=O)C1CCCN(S(=O)(=O)c2cnc[nH]2)C1)c1ccccc1 (stereo not given) | -0.507 (inactive) |

| SMILES | fluorescence slope |
| --- | --- |
| COc1cc(Cn2c(-c3nonc3N)nc3ccccc32)ccc1C | -0.591 (inactive) |
| C(/CCc1ccccc1)=N\n1cnnc1 | -0.628 (inactive) |
| Clc1ccc(OCCCn2cncn2)cc1Cl | -0.523 (inactive) |
| Cn1c(=O)c2c(nc(CN3CCc4ccccc4C3)n2Cc2cccc(Cl)c2)n(C)c1=O | -0.575 (inactive) |
| c1ccc(N=P(c2nc3ccccc3o2)(N2CCOCC2)N2CCOCC2)cc1 | -0.497 (inactive) |
| CN1C(=O)C(O)(CC(=O)c2ccc(F)cc2)c2cc(Br)ccc21 (stereo not given) | -0.436 (inactive) |
| O=C(c1ccc(Br)cc1)N1CCN(S(=O)(=O)c2ccccc2)CC1 | -0.588 (inactive) |
| O=C(CN1CCN(C2CCCCC2)CC1)Nc1ccccc1-c1ccccc1 | -0.609 (inactive) |
| CC1CCCC(N2CCN(C(=O)c3ccc(F)cc3)CC2)C1 (stereo not given) | -0.581 (inactive) |
| O=C(Nc1ccccc1C(=O)N1CCOCC1)c1cccc(S(=O)(=O)N2CCCC2)c1 | -0.455 (inactive) |
| O=C(Nc1cc(C(F)(F)F)ccc1Cl)C1CCN(c2nnc(-n3cccc3)s2)CC1 | -0.39 (inactive) |
| CC(C)c1ccc(C(O)c2cnc(C(C)C)n2C)cc1 (stereo not given) | -0.552 (inactive) |
| CCOc1cccc(-c2nnc3n2N=C(c2cc(OC)ccc2OC)CS3)c1 | -0.376 (inactive) |
| CCOC(=O)N1CCC(N2C(=O)c3ccccc3C2Nc2cccnc2)CC1 (stereo not given) | -0.6 (inactive) |
| CCn1ncc(C2=NOC(C(=O)Nc3ccc4c(c3)OCO4)C2)c1C (stereo not given) | -0.5 (inactive) |
| O=C(NCc1nc2ccccc2[nH]1)c1ccco1 | -0.38 (inactive) |
| C=CCSc1nnc(Cc2c(C)[nH]c3ccccc23)o1 | -0.427 (inactive) |
| COCCn1c(CN2CCN(c3ccccc3F)CC2)nc2c1c(=O)n(C)c(=O)n2C | -0.61 (inactive) |
| O=C(Nc1cccc(NC(=O)c2ccco2)c1)c1ccc2c(c1)OCO2 | -0.418 (inactive) |
| CCOC(=O)N1CCN(Cc2nc3c(c(=O)[nH]c(=O)n3C)n2Cc2cc(C)ccc2C)CC1 | -0.505 (inactive) |
